CYP2C19 activ: activators of human cytochrome P450 2C19 | 96,000 tested, under 10 active | activation factor at 5 µM | recombinant CYP2C19, luciferin-H EGE luminescence; active compounds read high; 0 = fully inhibited enzyme, 1 = untreated enzyme | P33261 | AID 1025;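 active means activation factor of at least 2 at 5 µM in the primary screen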;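 further: 0 = wells with 2.5 mM tranylcypromine and 1 = vehicle-only wells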
CYP2C9 act: increases human cytochrome P450 2C9 activity; recombinant CYP2C9, luciferin-H conversion, luminescence; active compounds read high; factor 1 = untreated enzyme, 0 = blocked; activation factor at 5 µM; actives 1.4% (n = 96,000); AID 1024;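 active means activation factor of 2 or more for CYP2C9 at a 5 µM dose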;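 further: 0 = sulfaphenazole-blocked wells and 1 = vehicle-only wells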
Cav32 inh: human Cav3.2 channel inhibition, primary screen | O95180 | Cav3.2-expressing cells, Fluo-4 calcium fluorescence FDSS; active compounds read low | B-score at 10 µM | actives 4% (n = 100,000) | AID 449739;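 active means single-dose well whose peak fluorescence ratio is a statistical outlier from its plate by either plate-standardised score or position-corrected B-score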
Target sequence (O95180 whole entry, looked up): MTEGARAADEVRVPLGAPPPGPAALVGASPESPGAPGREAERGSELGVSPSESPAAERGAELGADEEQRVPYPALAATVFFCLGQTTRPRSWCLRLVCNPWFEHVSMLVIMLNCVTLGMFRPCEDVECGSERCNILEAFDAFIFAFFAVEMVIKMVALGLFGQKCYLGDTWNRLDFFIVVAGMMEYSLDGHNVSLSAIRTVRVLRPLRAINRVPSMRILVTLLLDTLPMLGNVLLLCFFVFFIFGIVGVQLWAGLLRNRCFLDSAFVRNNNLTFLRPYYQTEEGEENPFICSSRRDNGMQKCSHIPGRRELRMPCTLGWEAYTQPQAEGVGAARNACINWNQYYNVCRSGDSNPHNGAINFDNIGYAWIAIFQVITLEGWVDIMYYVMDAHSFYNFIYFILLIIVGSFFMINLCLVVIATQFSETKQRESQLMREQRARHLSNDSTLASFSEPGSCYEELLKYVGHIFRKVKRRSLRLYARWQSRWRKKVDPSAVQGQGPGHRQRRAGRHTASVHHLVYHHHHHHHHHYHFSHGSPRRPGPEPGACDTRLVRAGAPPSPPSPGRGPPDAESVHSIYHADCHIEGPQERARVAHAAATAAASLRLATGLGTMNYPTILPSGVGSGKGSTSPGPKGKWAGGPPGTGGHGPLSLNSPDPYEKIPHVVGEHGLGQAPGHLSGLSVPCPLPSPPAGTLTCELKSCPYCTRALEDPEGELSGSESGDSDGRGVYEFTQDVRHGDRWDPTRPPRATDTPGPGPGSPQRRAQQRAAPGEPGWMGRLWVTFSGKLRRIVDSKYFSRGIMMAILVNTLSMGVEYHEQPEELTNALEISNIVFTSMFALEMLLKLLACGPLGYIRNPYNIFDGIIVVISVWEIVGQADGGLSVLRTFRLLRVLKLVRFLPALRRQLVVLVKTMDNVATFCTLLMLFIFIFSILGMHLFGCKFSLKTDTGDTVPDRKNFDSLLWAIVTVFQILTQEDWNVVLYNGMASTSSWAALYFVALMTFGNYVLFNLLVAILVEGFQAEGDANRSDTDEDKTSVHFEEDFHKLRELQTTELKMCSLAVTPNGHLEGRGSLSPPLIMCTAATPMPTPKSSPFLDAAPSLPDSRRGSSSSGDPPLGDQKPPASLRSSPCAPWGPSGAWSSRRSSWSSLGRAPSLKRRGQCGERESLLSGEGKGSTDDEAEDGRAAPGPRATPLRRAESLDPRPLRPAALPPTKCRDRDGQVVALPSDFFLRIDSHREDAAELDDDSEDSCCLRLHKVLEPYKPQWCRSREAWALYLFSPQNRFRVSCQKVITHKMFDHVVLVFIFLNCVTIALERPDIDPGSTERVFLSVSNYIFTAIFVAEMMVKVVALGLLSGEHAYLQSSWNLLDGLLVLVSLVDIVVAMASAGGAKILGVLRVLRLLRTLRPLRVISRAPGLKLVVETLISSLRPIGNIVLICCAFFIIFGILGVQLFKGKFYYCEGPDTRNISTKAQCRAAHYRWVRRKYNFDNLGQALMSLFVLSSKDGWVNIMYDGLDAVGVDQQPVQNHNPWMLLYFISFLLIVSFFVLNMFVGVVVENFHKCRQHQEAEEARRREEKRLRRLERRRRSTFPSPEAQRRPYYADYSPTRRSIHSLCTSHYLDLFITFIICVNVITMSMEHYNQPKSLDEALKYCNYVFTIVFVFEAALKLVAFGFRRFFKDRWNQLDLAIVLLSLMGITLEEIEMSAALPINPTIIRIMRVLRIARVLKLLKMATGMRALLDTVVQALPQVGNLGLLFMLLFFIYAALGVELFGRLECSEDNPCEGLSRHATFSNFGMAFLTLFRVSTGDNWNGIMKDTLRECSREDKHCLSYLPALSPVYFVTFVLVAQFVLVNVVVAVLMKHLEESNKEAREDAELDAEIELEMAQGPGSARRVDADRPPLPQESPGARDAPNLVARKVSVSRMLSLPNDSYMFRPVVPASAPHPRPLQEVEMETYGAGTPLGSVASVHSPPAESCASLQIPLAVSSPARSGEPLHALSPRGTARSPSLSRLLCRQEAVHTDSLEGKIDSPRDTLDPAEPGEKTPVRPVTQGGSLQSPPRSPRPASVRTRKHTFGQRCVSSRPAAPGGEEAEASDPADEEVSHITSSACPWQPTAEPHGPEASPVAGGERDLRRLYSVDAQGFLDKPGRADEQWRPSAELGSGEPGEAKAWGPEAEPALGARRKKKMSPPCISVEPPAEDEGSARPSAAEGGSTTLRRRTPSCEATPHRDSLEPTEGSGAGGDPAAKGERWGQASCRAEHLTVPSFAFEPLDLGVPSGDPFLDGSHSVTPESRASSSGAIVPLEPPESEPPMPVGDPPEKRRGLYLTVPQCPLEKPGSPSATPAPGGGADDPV
CYP2C19 inhib: human CYP2C19 inhibition; actives 21% (n = 96,000); inhibition, % at 5 µM; CYP2C19 Supersomes, luciferin-H EGE luminescence, 30 min; P33261;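 active means CYP2C19 inhibition above a set limit at 5 µM in the primary screen, cut at about 50% in these data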;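 further: plate controls were negative control wells for no effect and 2.5 mM tranylcypromine positive control for full effect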
CYP2C9 inhib: blocks human cytochrome P450 2C9 | P11712 | CYP2C9 Supersomes, luciferin-H conversion, luminescence | inhibition, % at 5 µM | actives 20% (n = 96,000) | AID 777;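 active means blocking of liver enzyme CYP2C9 beyond about 50% at 5 µM, limit read from the data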
An asterisk follows results filed as active; x = no result shown. Shown are actives, neighbours in structure and some others; about 27% of the full set was active somewhere.

SMILES	CYP2C19 activ	CYP2C9 act	Cav32 inh	CYP2C19 inhib	CYP2C9 inhib
CCC(CC)NC(=O)COC(=O)c1ccc(NS(=O)(=O)c2ccc3c(c2)OCCO3)cc1	0.2	0	x	84*	99*
Cc1ccc(NC(=O)N2CCCC2C(=O)NCCc2ccccc2)cc1 (centres undefined)	0.7	0.9	0.11	26	14
Cc1ccc(S(=O)(=O)N2CCN(c3nc4ccccc4nc3-n3nc(C)cc3C)CC2)cc1	0.8	0.7	x	16	30
CCOc1ccc(-c2cc(C(=O)Nc3ccc4c(c3)OCCO4)c3ccccc3n2)cc1	0.5	0.2	-1.2	49	78*
COC(=O)c1ccc(CNC(=O)CNc2cc(C(F)(F)F)ccc2N2CCOCC2)cc1	0.5	0	-1.2	45	95*
COC(=O)CSC1=C(C#N)C(=O)NC(c2ccccc2)S1 (centres undefined)	0.4	0.1	-0.21	58*	92*
OC1CCCN(Cc2ccccc2)C1 (centres undefined)	1.1	1.1	0.2	-10	-9
CCc1nn(-c2ccccc2)c(N)c1-c1ccc(OC)c(OC)c1	1	1.7	-0.15	3	-68
COc1ccc(CCC(=O)N2CC(C)OC(C)C2)cc1 (centres undefined)	0.7	0.9	0.027	28	10
COc1cccc(NC(=O)COC(=O)c2cccnc2)c1	0.3	0.7	-0.023	67*	35
CC1(C)Cc2c(C#N)c(OCC(=O)c3ccccc3)nc(-c3ccoc3)c2CO1	0.9	1	0.79	13	5
Cc1[nH]c2ccc3c(ncn3CCC#N)c2c1C	1	0.9	-0.11	2	11
Cc1cc(-c2c(C)n([O-])c(C)c(C)[n+]2=O)ccc1F	0.8	1.1	-0.88	24	-8
COc1ccc(Nc2ncc3c(n2)CC(c2ccc(OC)cc2)CC3=O)cc1 (centres undefined)	0.9	0.7	0.046	6	27
CCCCCCn1c(N2CCN(c3ccccc3)CC2)nc2c1c(=O)[nH]c(=O)n2C	x	x	-5.7*	x	x
CCOC(=O)Nc1nc(-c2ccccc2)c(C(=O)c2ccc(Cl)cc2)s1	0.3	0.4	-4	73*	64*
NC(=O)c1oc2ccccc2c1NC(=O)C1CCCCC1	1	2.7*	-0.35	1	-172
COc1ccc(C2CC(c3cccc(OC)c3)n3nc(N)nc3N2)cc1 (centres undefined)	0.9	0.9	0.085	13	9
Cc1nnc2c3ccccc3c(-c3ccccc3)nn12	x	x	1.4	x	x
CN1C(=O)CSc2ccc(NC(=O)Nc3ccccn3)cc21	1	1.1	0.78	0	-9
COc1ccc(-c2nnc(-c3cccs3)o2)cc1OC	0.8	0.8	0.07	20	18
CCOC(=O)C(C)Oc1cccc2c(=O)n(CC(=O)Nc3ccc(OCC)cc3)ccc12 (centres undefined)	0.9	0.8	-1.7	8	21
COc1ccccc1NC(=O)COc1ccc(/C=N/NS(=O)(=O)c2ccc(C)cc2)cc1	1	0.8	-0.7	3	18
CCCc1cc(=O)oc2c3c(c4c(c12)OC(C)(C)C=C4)OC(C)C(C)C3O (centres undefined)	x	x	-6.8*	x	x
Cc1cc(C)cc(N2C(=O)N(c3ccccc3C)C3CS(=O)(=O)CC32)c1 (centres undefined)	0.1	0.9	0.75	94*	9
SMILES	CYP2C19 activ	CYP2C9 act	Cav32 inh	CYP2C19 inhib	CYP2C9 inhib
CC(=O)c1c(N2CCCC2)[nH]c(-c2ccccc2)nc1=S	0.5	0.8	0.3	51*	25
CCN(Cc1cc2ccccc2[nH]c1=O)C(=O)C(C)C	1	1	0.48	-4	1
CCCCCCCCCCn1c2c(c(=N)c3c1CCC3)CCC2	0.8	0.9	-7*	19	13
O=C(c1ccc(F)cc1)C1CCN(C(=O)NC2CCCCC2)CC1	0.6	0.8	1.3	38	24
COc1ccc(CCNS(=O)(=O)c2cn(C)c(=O)n(C)c2=O)cc1OC	0.8	1	0.23	22	4
CCCCCn1c(SCCOCC)nc2c1c(=O)[nH]c(=O)n2C	0.9	0.6	0.82	14	44
Cc1ccccc1Cn1c(C(C)O)nc2ccccc21 (centres undefined)	0.4	1	-0.79	59*	-3
O=C(N=c1nc2ccccn2s1)c1ccccc1	0.2	0.6	x	76*	36
Cc1nn(C)c(C)c1S(=O)(=O)N1CCC(C(=O)NCC2COc3ccccc3O2)CC1 (centres undefined)	0.9	1.6	-0.31	12	-58
CCOc1ccc(C(CCc2ccccc2)NC(=O)c2ccccc2F)cc1OCC (centres undefined)	0.2	0.2	-3.3	77*	78*
CCCC[C@@H]1C[C@H]1[C@@H](NC(=O)c1ccco1)c1ccccc1C(F)(F)F	x	x	-0.6	x	x
CCOC(=O)CSc1nnc(-c2c[nH]c3ccccc23)n1CC	0.2	0.9	0.48	76*	9
Cc1ccc(CSc2nnc(-c3cccnc3)o2)cc1	0.3	0.4	-0.19	70*	58*
Cc1cccc(N(CC(=O)Nc2ccccc2F)S(C)(=O)=O)c1	0.1	0.3	-0.26	92*	69*
C=CCN(CC(=O)c1sc(C(=O)OCC)nc1C)c1cccc(Br)c1	x	x	-2.2	x	x
CC(=O)Nc1ccc(S(=O)(=O)N(C)S(=O)(=O)c2ccc(F)cc2)cc1	0.5	0.8	0.082	52*	24
Cc1cccc(NC(=O)C2c3ccccc3C(=O)N3CCc4ccccc4C23)n1 (centres undefined)	0.7	0.6	-4.6	28	41
COc1ccc(NC2=C(C(C)=O)C(c3ccc(OC)c(OC)c3)C(C(C)=O)C(C)(O)C2)cc1 (centres undefined)	x	x	0.89	x	x
CC(CC(=O)c1cccs1)CC(=O)c1cccs1	0	0.1	0.9	100*	93*
CC(C(=O)N1CCN(c2ccc(Cl)cc2)CC1)c1ncc(C(F)(F)F)cc1Cl (centres undefined)	0.5	0.7	-2.1	52*	29
CCN(CC)S(=O)(=O)c1ccc2oc(C(=O)NCc3ccc(F)cc3)c(C)c2c1	0.4	0.4	-6.8*	58*	59*
CCN(CC)c1ccc(C(=O)OCC(=O)NC2CCCCC2C)cc1 (centres undefined)	0.5	1.3	-0.96	49	-26
Cc1cc(C)c(S(=O)(=O)c2ccccc2C(=O)O)c(C)c1	1	0.9	0.33	0	9
O=C(c1cnc2n(c1=O)CCS2)N1CCCc2ccccc21	x	x	0.58	x	x
CCOCCOC(=O)C1=C(C)N(C)C(=O)NC1c1ccccc1Cl (centres undefined)	0.5	0.9	0.41	54*	12
SMILES	CYP2C19 activ	CYP2C9 act	Cav32 inh	CYP2C19 inhib	CYP2C9 inhib
Cc1ccc(C(=O)NNS(=O)(=O)c2ccccc2[N+](=O)[O-])cc1	x	x	1.4	x	x
Nc1nc(CSc2nnnn2-c2ccc(F)c(Cl)c2)nc(N2CCOCC2)n1	x	x	1	x	x
Cc1cc(NC(=O)CCC(=O)N(Cc2ccco2)C2(C(=O)NC3CCCCC3)CCN(C)CC2)no1	0.3	0.9	0.95	74*	11
CN(C(=O)c1ccc2c(=O)n3c(nc2c1)CCCCC3)c1ccccc1	x	x	0.58	x	x
CCn1c2ccccc2c2cc(NC(C)=O)ccc21	0	0.7	-0.014	98*	30
O=C(OCCN1CCCCC1)c1ccccc1Cl	0.4	1	0.041	60*	1

Source: PubChem BioAssay (several laboratories)
